According to PubChem BioAssay AID1159580 (chemical genetic matrix, 2015):
The whole screen tested about 5,500 compounds, of which about 2,000 (36%) were called active. Not shown: some 18% with an inconclusive outcome. Rule as the data show it: active = normalized growth mostly below about 0.91 (no sharp cut-off); inconclusive = no clear call, values can overlap the other calls; inactive = mostly above about 0.92. This is one part of the list.

Test: chemical genetic growth profiling, strain panel (AID 1159580);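 also: tested at 20 µM; growth read once vehicle control cultures reached saturation at 30 °C; 1 = growth at the plate median or of vehicle wells; lower values mean less growth of the strain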
Settings: growth OD

Measured: normalized growth

O=C1CC(c2ccccc2)Oc2ccccc21 (stereo not drawn)
inactive: S. cerevisiae deletion strains, locus YBR021W, strain FUR4, active compounds read low 0.97 | S. cerevisiae deletion strains, locus YBR229C, strain ROT2, active compounds read low 0.985 | S. cerevisiae deletion strains, locus YCL029C, strain bik1, active compounds read low 0.971 | S. cerevisiae deletion strains, locus YDL035C, strain GPR1, active compounds read low 1.02 | S. cerevisiae deletion strains, locus YDL074C, strain BRE1, active compounds read low 0.989 | S. cerevisiae deletion strains, locus YDL101C, strain DUN1, active compounds read low 0.996 | S. cerevisiae deletion strains, locus YDL185W, strain tfp1, active compounds read low 0.958 | S. cerevisiae deletion strains, locus YDL192W, strain arf1, active compounds read low 0.957 | S. cerevisiae deletion strains, locus YDR101C, strain arx1, active compounds read low 0.958 | S. cerevisiae deletion strains, locus YDR162C, strain NBP2, active compounds read low 1.02 | S. cerevisiae deletion strains, locus YDR318W, strain mcm21, active compounds read low 0.954 | S. cerevisiae deletion strains, locus YDR388W, active compounds read low 0.96 | S. cerevisiae deletion strains, locus YDR502C, strain sam2, active compounds read low 0.96 | S. cerevisiae deletion strains, locus YEL061C, strain CIN8, active compounds read low 0.976 | S. cerevisiae deletion strains, locus YER110C, active compounds read low 0.963 | S. cerevisiae deletion strains, locus YER155C, strain BEM2, active compounds read low 0.982 | S. cerevisiae deletion strains, locus YER167W, strain BCK2, active compounds read low 0.989 | S. cerevisiae deletion strains, locus YGL078C, strain dbp3, active compounds read low 0.96 | S. cerevisiae deletion strains, locus YGL086W, strain mad1, active compounds read low 0.974 | S. cerevisiae deletion strains, locus YGL248W, strain PDE1, active compounds read low 0.993 | S. cerevisiae deletion strains, locus YGR135W, strain pre9, active compounds read low 0.969 | S. cerevisiae deletion strains, locus YGR229C, strain SMI1, active compounds read low 0.985 | S. cerevisiae deletion strains, locus YGR252W, strain gcn5, active compounds read low 1.03 | S. cerevisiae deletion strains, locus YHR030C, strain SLT2, active compounds read low 0.982 | S. cerevisiae deletion strains, locus YHR079C, strain IRE1 (second series), active compounds read low 0.967 | S. cerevisiae deletion strains, locus YHR094C, strain hxt1, active compounds read low 0.972 | S. cerevisiae deletion strains, locus YHR129C, strain ARP1, active compounds read low 0.983 | S. cerevisiae deletion strains, locus YHR200W, strain rpn10, active compounds read low 0.961 | S. cerevisiae deletion strains, locus YIL066C, strain RNR3, active compounds read low 1 | S. cerevisiae deletion strains, locus YIL073C, strain SPO22, active compounds read low 1.05 | S. cerevisiae deletion strains, locus YIL125W, strain kgd1, active compounds read low 0.956 | S. cerevisiae deletion strains, locus YIR030C, strain dcg1, active compounds read low 0.977 | S. cerevisiae deletion strains, locus YJL095W, strain BCK1, active compounds read low 0.932 | S. cerevisiae deletion strains, locus YJL134W, strain LCB3, active compounds read low 0.983 | S. cerevisiae deletion strains, locus YJL168C, strain set2, active compounds read low 0.958 | S. cerevisiae deletion strains, locus YJL187C, strain SWE1 (second series), active compounds read low 1.02 | S. cerevisiae deletion strains, locus YJR043C, strain POL32, active compounds read low 0.958 | S. cerevisiae deletion strains, locus YKL009W, strain mrt4, active compounds read low 1.02 | S. cerevisiae deletion strains, locus YKL068W, active compounds read low 0.966 | S. cerevisiae deletion strains, locus YKL085W, strain MDH1 (second series), active compounds read low 0.972 | S. cerevisiae deletion strains, locus YKL085W, strain MDH1, active compounds read low 0.972 | S. cerevisiae deletion strains, locus YKR001C, strain vps1, active compounds read low 0.927 | S. cerevisiae deletion strains, locus YLR039C, strain RIC1, active compounds read low 0.956 | S. cerevisiae deletion strains, locus YLR058C, strain SHM2, active compounds read low 0.992 | S. cerevisiae deletion strains, locus YLR102C, strain apc9, active compounds read low 0.961 | S. cerevisiae deletion strains, locus YLR262C, strain YPT6, active compounds read low 0.971 | S. cerevisiae deletion strains, locus YLR268W, strain sec22, active compounds read low 0.962 | S. cerevisiae deletion strains, locus YLR330W, strain CHS5, active compounds read low 0.988 | S. cerevisiae deletion strains, locus YLR342W, strain FKS1 (second series), active compounds read low 0.944 | S. cerevisiae deletion strains, locus YLR371W, strain rom2, active compounds read low 0.961 | S. cerevisiae deletion strains, locus YLR418C, strain cdc73, active compounds read low 0.894 | S. cerevisiae deletion strains, locus YML016C, strain PPZ1, active compounds read low 0.974 | S. cerevisiae deletion strains, locus YML032C, strain rad52, active compounds read low 0.949 | S. cerevisiae deletion strains, locus YML124C, strain tub3, active compounds read low 0.95 | S. cerevisiae deletion strains, locus YMR078C, strain ctf18, active compounds read low 0.955 | S. cerevisiae deletion strains, locus YMR223W, strain ubp8, active compounds read low 0.961 | S. cerevisiae deletion strains, locus YMR307W, strain GAS1, active compounds read low 1.01 | S. cerevisiae deletion strains, locus YNL067W, strain RPL9B, active compounds read low 1.03 | S. cerevisiae deletion strains, locus YNL153C, strain GIM3, active compounds read low 1.01 | S. cerevisiae deletion strains, locus YNL233W, strain BNI4, active compounds read low 0.967 | S. cerevisiae deletion strains, locus YNL250W, strain rad50, active compounds read low 0.966 | S. cerevisiae deletion strains, locus YNL271C, strain bni1, active compounds read low 0.947 | S. cerevisiae deletion strains, locus YNL298W, strain CLA4, active compounds read low 0.971 | S. cerevisiae deletion strains, locus YNL307C, strain MCK1, active compounds read low 0.943 | S. cerevisiae deletion strains, locus YNR052C, strain pop2, active compounds read low 0.971 | S. cerevisiae deletion strains, locus YOL006C, strain TOP1, active compounds read low 0.932 | S. cerevisiae deletion strains, locus YOL012C, strain htz1 1 | S. cerevisiae deletion strains, locus YOL147C, strain pex11, active compounds read low 0.942 | S. cerevisiae deletion strains, locus YOR061W, strain CKA2, active compounds read low 0.989 | S. cerevisiae deletion strains, locus YOR069W, strain VPS5, active compounds read low 0.98 | S. cerevisiae deletion strains, locus YOR136W, strain idh2, active compounds read low 0.965 | S. cerevisiae deletion strains, locus YOR144C, strain elg1, active compounds read low 0.949 | S. cerevisiae deletion strains, locus YOR184W, strain ser1, active compounds read low 0.925 | S. cerevisiae deletion strains, locus YOR316C, strain cot1, active compounds read low 0.964 | S. cerevisiae deletion strains, locus YPL055C, strain LGE1, active compounds read low 1 | S. cerevisiae deletion strains, locus YPL241C, strain CIN2, active compounds read low 0.977 | S. cerevisiae deletion strains, locus YPR119W, strain clb2, active compounds read low 0.935 | S. cerevisiae deletion strains, locus YPR141C, strain kar3, active compounds read low 0.954 | S. cerevisiae deletion strains, locus YPR163C, strain tif3, active compounds read low 0.952 | S. cerevisiae deletion strains, locus YPR167C, strain met16, active compounds read low 1.01 | S. cerevisiae deletion strains, strain wtn01, active compounds read low 0.95 | S. cerevisiae strains, strain wild type, active compounds read low 0.988

O=C1CC(c2ccc(O)c(O)c2)Oc2cc(O)cc(O)c21 (stereo not drawn)
inactive: S. cerevisiae deletion strains, locus YAL021C, strain ccr4, active compounds read low 0.989 | S. cerevisiae deletion strains, locus YAL026C, strain drs2, active compounds read low 1 | S. cerevisiae deletion strains, locus YAL030W, strain snc1, active compounds read low 0.994 | S. cerevisiae deletion strains, locus YBL061C, strain skt5, active compounds read low 0.984 | S. cerevisiae deletion strains, locus YBR009C, strain hhf1, active compounds read low 1.01 | S. cerevisiae deletion strains, locus YBR023C, strain chs3, active compounds read low 0.987 | S. cerevisiae deletion strains, locus YBR171W, strain sec66, active compounds read low 0.993 | S. cerevisiae deletion strains, locus YBR231C, strain swc5, active compounds read low 0.958 | S. cerevisiae deletion strains, locus YBR279W, strain paf1, active compounds read low 1.01 | S. cerevisiae deletion strains, locus YCL011C, strain gbp2, active compounds read low 1 | S. cerevisiae deletion strains, locus YCL016C, strain dcc1, active compounds read low 1.01 | S. cerevisiae deletion strains, locus YCL061C, strain MRC1, active compounds read low 0.989 | S. cerevisiae deletion strains, locus YCL069W, strain vba3, active compounds read low 1.01 | S. cerevisiae deletion strains, locus YCR088W, strain abp1, active compounds read low 0.999 | S. cerevisiae deletion strains, locus YDL005C, strain med2, active compounds read low 0.977 | S. cerevisiae deletion strains, locus YDL040C, strain nat1, active compounds read low 1.01 | S. cerevisiae deletion strains, locus YDR001C, strain nth1, active compounds read low 1.01 | S. cerevisiae deletion strains, locus YDR069C, strain doa4, active compounds read low 0.958 | S. cerevisiae deletion strains, locus YDR137W, strain rgp1, active compounds read low 0.995 | S. cerevisiae deletion strains, locus YDR159W, strain sac3, active compounds read low 0.995 | S. cerevisiae deletion strains, locus YDR195W, strain ref2 0.983 | S. cerevisiae deletion strains, locus YDR297W, strain sur2, active compounds read low 1.01 | S. cerevisiae deletion strains, locus YDR334W, strain swr1, active compounds read low 1.01 | S. cerevisiae deletion strains, locus YDR335W, strain msn5, active compounds read low 0.994 | S. cerevisiae deletion strains, locus YDR392W, strain spt3, active compounds read low 0.967 | S. cerevisiae deletion strains, locus YEL003W, strain gim4, active compounds read low 0.994 | S. cerevisiae deletion strains, locus YEL037C, strain rad23, active compounds read low 0.986 | S. cerevisiae deletion strains, locus YEL061C, strain CIN8 (second series), active compounds read low 1.01 | S. cerevisiae deletion strains, locus YER015W, strain faa2, active compounds read low 0.996 | S. cerevisiae deletion strains, locus YER016W, strain bim1, active compounds read low 0.992 | S. cerevisiae deletion strains, locus YER111C, strain swi4, active compounds read low 0.99 | S. cerevisiae deletion strains, locus YER155C, strain BEM2 (second series), active compounds read low 0.984 | S. cerevisiae deletion strains, locus YFR010W, strain ubp6, active compounds read low 0.97 | S. cerevisiae deletion strains, locus YGL167C, strain pmr1, active compounds read low 0.991 | S. cerevisiae deletion strains, locus YGL173C, strain kem1, active compounds read low 0.987 | S. cerevisiae deletion strains, locus YGL227W, strain vid30, active compounds read low 1 | S. cerevisiae deletion strains, locus YGL240W, strain doc1, active compounds read low 1.02 | S. cerevisiae deletion strains, locus YGL253W, strain hxk2, active compounds read low 1.01 | S. cerevisiae deletion strains, locus YHR013C, strain ard1, active compounds read low 0.974 | S. cerevisiae deletion strains, locus YHR027C, strain rpn1, active compounds read low 1.01 | S. cerevisiae deletion strains, locus YHR142W, strain chs7, active compounds read low 0.969 | S. cerevisiae deletion strains, locus YJL092W, strain hpr5, active compounds read low 1 | S. cerevisiae deletion strains, locus YJL095W, strain BCK1 (second series), active compounds read low 1 | S. cerevisiae deletion strains, locus YJL115W, strain asf1, active compounds read low 1 | S. cerevisiae deletion strains, locus YJL129C, strain trk1, active compounds read low 0.999 | S. cerevisiae deletion strains, locus YJL154C, strain vps35, active compounds read low 1.02 | S. cerevisiae deletion strains, locus YJL164C, strain tpk1, active compounds read low 0.973 | S. cerevisiae deletion strains, locus YJL166W, strain qcr8, active compounds read low 1.01 | S. cerevisiae deletion strains, locus YKL160W, strain elf1, active compounds read low 0.975 | S. cerevisiae deletion strains, locus YKR026C, strain gcn3, active compounds read low 1.02 | S. cerevisiae deletion strains, locus YKR091W, strain srl3, active compounds read low 0.994 | S. cerevisiae deletion strains, locus YLL001W, strain dnm1, active compounds read low 0.992 | S. cerevisiae deletion strains, locus YLL026W, active compounds read low 1 | S. cerevisiae deletion strains, locus YLL041C, strain sdh2, active compounds read low 0.997 | S. cerevisiae deletion strains, locus YLR027C, strain aat2, active compounds read low 1.01 | S. cerevisiae deletion strains, locus YLR221C, strain rsa3, active compounds read low 0.998 | S. cerevisiae deletion strains, locus YLR258W, strain gsy2, active compounds read low 0.992 | S. cerevisiae deletion strains, locus YLR262C, strain YPT6 (second series), active compounds read low 1.01 | S. cerevisiae deletion strains, locus YLR320W, strain mms22, active compounds read low 0.98 | S. cerevisiae deletion strains, locus YLR342W, strain FKS1, active compounds read low 0.993 | S. cerevisiae deletion strains, locus YLR357W, strain rsc2, active compounds read low 0.966 | S. cerevisiae deletion strains, locus YLR370C, strain arc18, active compounds read low 1.01 | S. cerevisiae deletion strains, locus YLR384C, strain iki3, active compounds read low 1.01 | S. cerevisiae deletion strains, locus YML120C, strain ndi1, active compounds read low 1 | S. cerevisiae deletion strains, locus YMR058W, strain fet3, active compounds read low 0.969 | S. cerevisiae deletion strains, locus YMR125W, strain sto1, active compounds read low 0.995 | S. cerevisiae deletion strains, locus YMR129W, active compounds read low 1 | S. cerevisiae deletion strains, locus YMR205C, strain PFK2, active compounds read low 1 | S. cerevisiae deletion strains, locus YMR231W, strain pep5, active compounds read low 0.996 | S. cerevisiae deletion strains, locus YNL071W, strain lat1, active compounds read low 0.998 | S. cerevisiae deletion strains, locus YNL209W, strain ssb2, active compounds read low 1 | S. cerevisiae deletion strains, locus YNL248C, strain rpa49, active compounds read low 0.989 | S. cerevisiae deletion strains, locus YNL322C, strain KRE1 (second series), active compounds read low 0.997 | S. cerevisiae deletion strains, locus YNR049C, strain mso1, active compounds read low 1 | S. cerevisiae deletion strains, locus YOR001W, strain rrp6, active compounds read low 0.997 | S. cerevisiae deletion strains, locus YOR070C, strain gyp1, active compounds read low 0.992 | S. cerevisiae deletion strains, locus YOR080W, strain dia2, active compounds read low 0.984 | S. cerevisiae deletion strains, locus YOR083W, strain WHI5, active compounds read low 0.951 | S. cerevisiae deletion strains, locus YOR106W, strain vam3, active compounds read low 0.984 | S. cerevisiae deletion strains, locus YOR265W, strain rbl2, active compounds read low 1 | S. cerevisiae deletion strains, locus YOR270C, strain vph1, active compounds read low 1.08 | S. cerevisiae deletion strains, locus YOR290C, strain snf2, active compounds read low 0.995 | S. cerevisiae deletion strains, locus YPL051W, strain arl3, active compounds read low 0.975 | S. cerevisiae deletion strains, locus YPL078C, strain atp4, active compounds read low 0.991 | S. cerevisiae deletion strains, locus YPL106C, strain sse1, active compounds read low 0.993 | S. cerevisiae deletion strains, locus YPL240C, strain hsp82, active compounds read low 1.01
